The list is not random: actives were taken first. Their share in the collection is about 3.9%.
PLK1 PBD block: PLK1 (human) polo-box domain binding inhibition; AID 720504; Potency, µM, inactives show max response, negative = inhibition, most hits filed as inhibitors; P53350; Plk1 PBD binding of FITC phosphopeptide, fluorescence polarization; 360,000 tested, 2.8% active; further: series mostly up to about 57 µM; on the % scale 0 is the no-effect control and ±100 the full control effect; nearly all actives have a fitted effect of over 65% in size
Tb PFK block: blocks T. brucei phosphofructokinase. T. brucei PFK, ADP-Glo luminescence. Potency, µM (highest dose often 57.5 µM), inactives show at the highest dose activity, negative = inhibition, hits mostly inhibitors. 330,000 tested, 0.17% active;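 further: 0% = uninhibited 1x PFK enzyme wells and -100% = no-enzyme wells; nearly all actives have a fitted effect of over 60% in size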
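Luminescent ADP detection (ADP-Glo, two-step: ATP depletion then ADP-to-ATP conversion for luciferase) reported PFK activity after 45 min room-temperature reaction of 1.25 nM enzyme with 0.5 mM F6P and 0.1 mM ATP at pH 8.0.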
BRCA1 expr act: BRCA1 expression activation; MCF7-BRCA1-FFLuc reporter, luminescence, 48 h; response scale: scaled: vehicle 0%, 10 µM genistein 100%; Potency, µM (top dose mostly 46.1 µM), for inactives: top-dose activation, hits mostly activators; 380,000 tested, 1.1% active; AID 624202; further: nearly all actives have a fitted effect of over 80% in size
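Activators of BRCA1 expression were detected as increased firefly luciferase luminescence in engineered MCF7 cells after 48 h compound incubation. Signals were scaled to genistein 10 microM as full activation.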
VDR inhibitor: inhibitors of human vitamin D receptor | P11473 | VDR-SRC2-3 peptide fluorescence polarization, 2 h | Potency, µM, for inactives: max response, negative = inhibition, usual class: inhibitors | 400,000 tested, 0.93% active; further: on the % scale 0 is the no-effect control and ±100 the full control effect
Target sequence (P11473 whole entry, looked up): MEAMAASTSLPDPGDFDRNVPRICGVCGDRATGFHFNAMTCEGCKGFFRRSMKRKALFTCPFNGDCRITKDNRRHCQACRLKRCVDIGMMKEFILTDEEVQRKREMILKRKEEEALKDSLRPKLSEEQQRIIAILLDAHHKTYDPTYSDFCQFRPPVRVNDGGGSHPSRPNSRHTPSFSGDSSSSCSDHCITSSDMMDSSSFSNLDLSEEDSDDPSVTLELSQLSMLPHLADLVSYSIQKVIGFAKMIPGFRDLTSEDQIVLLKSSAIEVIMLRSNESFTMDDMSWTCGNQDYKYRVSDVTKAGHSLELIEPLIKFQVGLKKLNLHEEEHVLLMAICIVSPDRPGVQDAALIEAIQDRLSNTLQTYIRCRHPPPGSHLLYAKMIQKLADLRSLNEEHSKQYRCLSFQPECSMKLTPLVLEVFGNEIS
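VDR–SRC2-3 interaction, FP format. Cmpds 23 nl via pintool, brief spin, 2 h ambient incubation.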
Active calls of the source: *; u = inconclusive; x = no result given. The call rests on the fitted dose curve; in most records, active means well fitted curve in the direction sought with a large enough effect; inconclusive means small, poorly fitted or top-dose-only effect, or another doubt; inactive means no such curve, though single readings can be large; an effect the other way counts as inactive or inconclusive. Potency means the concentration at half of the fitted maximal effect.

SMILES	PLK1 PBD block	Tb PFK block	BRCA1 expr act	VDR inhibitor
c1ccc(C2=Nn3c(nnc3-c3ccco3)SC2)cc1	29.9µM*	-2.1%	-21.9%	-2.0%
CC1CCN(C(=S)c2ccccc2O)CC1	15µM*	-11.2%	3.5%	u
Cn1cc(C=C2C(=O)CC(C)(C)CC2=O)c2ccccc21	26.7µM*	14.8%	1.5%	-18.2%
Cc1cccc(OCC(=O)NC(Cc2ccccc2)C(=O)O)c1 (centres undefined)	-7.7%	-0.3%	-9.7%	-1.6%
COc1ccc(NC(=O)C(CC(=O)O)C(C)c2ccccc2)cc1 (centres undefined)	9.47µM*	-2.4%	1.5%	u
CCCCC(=O)N(C)c1c(CC)nc2c(OCC(=O)c3ccc(Cl)cc3Cl)cccn12	-26.3%	x	-39.2%	x
CC(C)(O)[C@@H]1CCC[N+]2(C)CCCC[C@H]12 (some centres undefined)	x	x	x	-2.8%
Cc1ccc(-c2noc(CN(C3CCCCC3)S(=O)(=O)c3ccc(F)cc3)n2)cc1	x	x	x	11.8%
O=C(Nc1ncc(Cl)cn1)c1cccs1	-1.2%	-7.3%	12.6µM*	-1.8%
COc1ccc(C=C2c3ccccc3C(=O)c3ccccc32)c(OC)c1	x	5.3%	x	x
O=C(N/N=C/c1ccco1)Nc1ccccc1	-2.9%	3.7%	6.31µM*	-9.7%
CCc1c(C)sc2c1CCN(C(=O)Nc1cc(C)ccc1C)C2c1ccc(OC)cc1 (centres undefined)	x	x	x	-1.3%
CNc1ccc(/C=C/c2ccnc3ccccc23)cc1	x	x	7.4%	x
O=C(NC1CCCC1)C(c1ccccn1)N(C(=O)c1csnn1)C1CC1 (centres undefined)	-12.1%	-7.3%	-0.2%	-13.0%
C[C@H]1CN([C@@H](C)CO)C(=O)CCCn2cc(nn2)CO[C@@H]1CN(C)C(=O)Nc1cccc(Oc2ccccn2)c1	-21.0%	x	5.4%	x
COC1=C(c2ccccc2)C(=O)c2ccccc2C1=O	u	3.3%	-74.4%	-20.2%
Cc1ccc(Cl)cc1N1CCN(C(=O)c2cn(C3CCCCC3)c(=O)c3c2c2ccccc2n3C)CC1	x	x	x	3.2%
COc1ccccc1C(=O)N/C(=C\c1cn(S(=O)(=O)N(C)C)c2ccccc12)C(=O)NCCCn1ccnc1	x	x	0.0%	23.8%
Cc1cccn2c(=O)c3cc(C(=O)NC(C)(C)C)n(C)c3nc12	x	x	x	11.1%
CC(=O)Nc1cccc(-n2cc3c(c2-c2ccccc2Cl)c(=O)n(C)c(=O)n3C)c1	x	x	x	-0.8%
OC1=C(O)c2nc3ccccc3nc21	u	3.9%	-26.6%	-14.8%
CCCC(=O)Nc1ccc(C(=O)COC(=O)C2CC2)cc1	-14.0%	1.2%	10µM*	-11.1%
CCCCc1ccc(NC(=O)CSc2nc3ccccc3nc2N2CCOCC2)cc1	x	x	x	-5.0%
Cc1ccc(C(=O)N/C(=C\c2ccco2)C(=O)N2CCOCC2)cc1C	-6.7%	-0.5%	-6.7%	0.8%
CNC(=O)c1c(Cl)cnn1-c1ccc(F)cc1	0.4%	-0.1%	102.2%	-3.7%
SMILES	PLK1 PBD block	Tb PFK block	BRCA1 expr act	VDR inhibitor
CCN1CC=C2C(C#N)=C(N)C(C#N)(C#N)C(CCc3ccccc3)C2C1 (centres undefined)	u	-2.1%	-56.1%	u
CCCNC(=O)c1ccc(N2CCC3(CC2)CC(c2ccccc2)=NO3)c(NC(=O)c2cccc(OC)c2)c1	26.7µM*	0.5%	9.6%	-24.8%
CCOc1ccc(C=NNc2ccc(S(=O)(=O)Nc3ccccc3C(=O)O)cc2[N+](=O)[O-])cc1	18.9µM*	-2.3%	-43.0%	-21.4%
CCOCC(=O)Nc1nnc(C2CCCCC2)s1	26.7µM*	-0.1%	u	u
CCCOc1ccc(/C(O)=C2\C(=O)C(=O)N(c3ccccn3)C2c2ccccc2F)cc1C (centres undefined)	-8.0%	-3.4%	-12.8%	-5.7%
CCOC(=O)c1ccc(S(=O)(=O)N2CCN(c3nc(-c4cccs4)nc4ccccc34)CC2)cc1	x	x	1.5%	-6.3%
CCOC(=O)c1c(S(=O)(=O)N2CCC(C(=O)Nc3ccccc3OC)CC2)c(C)n(CC)c1C	x	x	x	12.5%
O=c1[nH]c2ccccc2c(O)c1-c1ccccc1[N+](=O)[O-]	23.8µM*	0.1%	10.8%	-13.3%
CC(C)(C)CC(=O)Nc1nnc(CCc2ccccc2)s1	-9.3%	-0.8%	u	39.6%
Cc1cccc(-n2ncc3c(NCc4cccnc4)ncnc32)c1	-8.5%	-1.6%	2.51µM*	-14.8%
O=C(CN1C(=O)c2ccccc2C1=O)NCC(=O)Nc1ccccc1	-8.9%	x	-0.1%	-15.4%
O=c1cc(-c2ccccc2)oc2cc(O)ccc12	6.1%	x	10µM*	-4.3%
Cc1ccnc2c(N3C(=O)C4C5C=CC(C5)C4(C)C3=O)cccc12 (centres undefined)	-9.7%	-1.1%	2.2%	-21.4%
COc1ccccc1NC(=O)C(Cc1ccccc1)NS(=O)(=O)c1ccc2c(c1)c(=O)n(C)c(=O)n2C (centres undefined)	x	x	-16.4%	2.8%
Cc1cc(C)nc(SCC(=O)N/N=C/c2cccc([N+](=O)[O-])c2)n1	21.2µM*	-0.2%	-22.4%	79.4µM*
Cc1ccc(-c2csc(N)n2)cc1	-14.9%	x	10µM*	-6.3%
CCCCOc1ccc(S(=O)(=O)N2CCN(c3ccccc3OCC)CC2)cc1	x	x	x	-3.2%
Cc1ccc(CNc2nc3ccccc3n2C)o1	5.1%	-1.5%	3.98µM*	6.4%
COc1ccccc1NC(=S)NCC1CCCCC1	5.97µM*	-0.5%	-48.3%	u
O=C(Nc1ccc2nc3n(c(=O)c2c1)CCCC3)c1cccnc1Cl	18.9µM*	x	-8.2%	u
O=C(NCCc1c[nH]c2ccccc12)c1ccc(F)cc1F	1.7%	0.8%	3.98µM*	19.6%
COCCCNC(=O)C1CCN(c2nc3ccc(C)cc3[nH]2)CC1	x	x	x	11.2%
O=C1COc2ccc(C(=O)CCl)cc2N1	1.89µM*	-16.2%	-10.8%	-14.9%
CC(=O)N(c1ccc2ccccc2c1)C1SC(=O)N(c2cccc(C)c2)C1=O (centres undefined)	x	x	13.8%	-11.8%
COc1ccc(CNc2ccc3cc(S(=O)(=O)N4CCCCC4)ccc3n2)cc1	x	x	x	7.4%
SMILES	PLK1 PBD block	Tb PFK block	BRCA1 expr act	VDR inhibitor
O=C(CSc1ccc(Cl)cc1)NC(=O)NCc1ccco1	2.99µM*	-15.0%	-18.9%	u
C=C1NN(CC#N)C(=O)N1c1ccc(OCc2ccccc2)cc1	x	x	10µM*	x
C/C(=C(/CCO)SSCC1CCCO1)N(C=O)Cc1cnc(C)nc1N (centres undefined)	1.8%	1.3%	-10.6%	56.2µM*
COc1cc(C(=O)Nc2ccc3ccccc3c2)cc(OC)c1OC	-19.6%	1.4%	46.2%	5.4%
CCc1cccc(Nc2cc(C)nc3ncnn23)c1	23.8µM*	-4.8%	-17.7%	-27.6%
O=C(O)CCc1nn2c3ccccc3n(Cc3ccccc3F)c2nc1=O	26.7µM*	-1.9%	0.0%	u
Fc1ccc(NC(=S)SCc2ccc3c(c2)OCO3)cc1F	-20.7%	x	-24.2%	x
CS(=O)(=O)Oc1ccc(Br)c2cccnc12	-0.2%	2.9%	41.9%	-14.0%
CC1(c2ccc([N+](=O)[O-])cc2)Nc2ccccc2S1 (centres undefined)	6.7µM*	u	64.7%	u
